Source: PubChem BioAssay
An excerpt weighted towards active compounds, which were near 11% of everything screened.
G9a block = qHTS Assay for Inhibitors of Histone Lysine Methyltransferase G9a | Histone-lysine N-methyltransferase EHMT2 (Homo sapiens), Q96KQ7 | G9a H3K9 monomethylation, AlphaScreen, 2 h | Potency, µM (series often up to 102 µM), for the others: top-dose activity, negative = inhibition, actives largely listed as inhibitors | 8.8% of 350,000 active | AID 504332, 2011; further: on the % scale 0 is the no-effect control and ±100 the full control effect; nearly all actives have a fitted effect of over 75% in size
Target sequence (Q96KQ7 913-1193 limits assumed): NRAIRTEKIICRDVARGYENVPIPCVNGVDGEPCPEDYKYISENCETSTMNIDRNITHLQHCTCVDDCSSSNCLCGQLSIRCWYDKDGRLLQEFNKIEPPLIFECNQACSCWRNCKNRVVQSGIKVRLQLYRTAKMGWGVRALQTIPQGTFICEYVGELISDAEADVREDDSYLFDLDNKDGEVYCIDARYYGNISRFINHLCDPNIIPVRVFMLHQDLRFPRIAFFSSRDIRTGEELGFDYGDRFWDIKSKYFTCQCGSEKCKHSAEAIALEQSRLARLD
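Enzyme 20 nM + cpd, 15 min RT; add b-H3K9 pep 500 nM / SAM 20 uM; 2 h RT; anti-H3K9me1 Ab 0.5 ug/mL + SA donor / anti-rabbit acceptor beads 20 ug/mL each, 10 min; AlphaScreen read.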
L3MBTL1 inh = qHTS Assay for the Inhibitors of L3MBTL1; Potency, µM (highest dose often 57.1 µM), for inactives: top-dose activity, negative = inhibition, usual class: inhibitors; AID 485360, 2010; AlphaScreen L3MBTL1–H3K9me1 peptide binding; 0.66% of 230,000 active; further: on the % scale 0 is the no-effect control and ±100 the full control effect; nearly all actives have a fitted effect of over 60% in size
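First, the protein-peptide complex forms for 30 min at room temperature (L3MBTL1 50 nM, biotinylated H3K9me1 peptide 75 nM). Next, compounds are pin-transferred and incubated 30 min. Finally, AlphaScreen beads are added and read after 30 min.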
JMJD2A Tudor = qHTS Assay for Inhibitors of JMJD2A-Tudor Domain; AlphaScreen JMJD2A-Tudor / H3K4me3 peptide binding; Potency, µM (top dose mostly 114 µM), for the others: top-dose activity change, negative = inhibition, usual class: inhibitors; 4.4% of 390,000 active; AID 504339, 2011; further: on the % scale 0 is the no-effect control and ±100 the full control effect; nearly all actives have a fitted effect of over 50% in size
HP1b chromo inh = HTS for Inhibitors of HP1-beta Chromodomain Interactions with Methylated Histone Tails; Chromobox protein homolog 1 (Homo sapiens), P83916; AID 540317, 2011; Potency, µM (doses to about 114 µM), without a hit: at the top dose activity change, negative = inhibition, usual class: inhibitors; AlphaScreen HP1-beta / biotin-H3K9me3 peptide binding; 0.56% of 390,000 active; further: nearly all actives have a fitted effect of over 70% in size
Target sequence (P83916 whole entry, looked up): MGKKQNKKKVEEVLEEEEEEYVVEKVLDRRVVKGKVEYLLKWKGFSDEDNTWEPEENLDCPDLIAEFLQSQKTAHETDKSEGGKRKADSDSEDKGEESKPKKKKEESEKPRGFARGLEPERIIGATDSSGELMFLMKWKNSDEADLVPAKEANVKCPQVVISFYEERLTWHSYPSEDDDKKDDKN
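HP1-beta protein (50 nM final) preincubated 30 min at room temperature with biotinylated H3(1-18)K9me3 peptide (50 nM) in PBS pH 7.4, 0.01% Tween-20, then compound added for 30 min. AlphaScreen streptavidin donor/nickel chelate acceptor beads (10 ug/mL final), 30 min dark, luminescence read.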
BAZ2B inh = qHTS Assay for Inhibitors of BAZ2B; AlphaScreen BAZ2B-H3K14Ac peptide displacement; AID 504333, 2011; 4.4% of 360,000 active; Potency, µM (highest dose often 114 µM), without a hit: at the highest dose activity change, negative = inhibition, actives largely listed as inhibitors; further: on the % scale 0 is the no-effect control and ±100 the full control effect; nearly all actives have a fitted effect of over 60% in size
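Inhibition is scored as reduced AlphaScreen emission. The BAZ2B/b-H3(5-23)K14Ac complex (50 nM each) in PBS pH 7.4, 0.01% Tween-20 meets compound (up to 110 uM) for 30 min at RT before bead addition.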
The depositor's hits bear a star; ? = inconclusive; . = no result given; [ ] = another dose, or the depositor's remark. The call rests on the fitted dose curve; in most records, active means well fitted inhibition curve with a large enough effect; inconclusive means small, poorly fitted or top-dose-only effect; inactive means no such curve, though single readings can be large or run the other way. Potency means the concentration at half of the fitted maximal effect.

SMILES	G9a block	L3MBTL1 inh	JMJD2A Tudor	HP1b chromo inh	BAZ2B inh
O=C(CNC(=O)/C=C/c1ccco1)N=Nc1c(O)[nH]c2ccccc12	35µM*	.	-4%	39%	56µM*
CCOc1ccc(NC(=O)CN(C)C(=O)c2ccccc2CCc2ccccc2)cc1OCC	56µM*	-6%	-33%	40%	-3%
N#CC1=C(N)SC(N)=C(C#N)C1c1c(Cl)cccc1Cl	11µM*	9%	?	-9%	?
COc1ccc(Oc2ncc3nc(C)c(=O)n(C)c3n2)cc1	-3%[12.7 µM]	.	.	.	.
CCCc1cc(N2CCN(c3cccc(C)c3C)CC2)n2cnnc2n1	-9%[59 µM]	.	-19%	17%	-13%
O=C(N=C1c2ccccc2CN1c1ccc(F)c(F)c1)c1cccnc1	-30%	-24%	-14%	37%	-10%
CCc1nnc2c(Nc3ccc(N(CC)CC)cc3C)nc3ccccc3n12	18µM*	.	16µM*	?	32µM*
O=C(Cn1cnc([N+](=O)[O-])n1)c1ccccc1	.	4%	-14%	7%	4%
Cc1ccc(C)c(N2CCN(C(=O)C3CCN(S(=O)(=O)c4cn(C)cn4)CC3)CC2)c1	7%[59 µM]	.	-21%	-12%	-13%
O=C(Nc1ccccc1C(=O)NC(Cc1c[nH]c2ccccc12)C(=O)O)c1ccco1 (configuration not stated)	-27%[59 µM]	-4%	-13%	32%	10%
C=CCn1c(SCC(=O)c2c(C)[nH]c3ccccc23)nnc1-c1ccncc1	50µM*	9%	2%[11.4 µM]	25%	3%
CCn1c(CN2CCC(C)CC2)nc2cc(NC(=O)c3ccc([N+](=O)[O-])cc3)ccc21	-3%[59 µM]	.	-12%	20%	-2%
CCCNC(=S)Nc1ccc(S(N)(=O)=O)cc1	2%	-5%	-11%[57.1 µM]	16%	0%
CCOC(=O)C1CCCN(Cc2ccccc2C)C1 (configuration not stated)	2.5µM*	.	5µM*	?	71µM*
O=C(NN1C(=O)/C(=C\c2cccnc2)SC1=S)C(c1ccccc1)c1ccccc1	32µM*	-11%	?	?	-29%
Cc1nc2ccc(S(=O)(=O)N(CC(=O)Nc3ccc(F)cc3F)Cc3ccccc3)cc2s1	5%[59 µM]	.	-9%	5%	-1%
Cc1nc2ccc(NC(=O)c3cc(S(=O)(=O)N(C)c4ccccc4)ccc3Cl)cc2s1	-2%[59 µM]	3%	1%	33%	1%
Cc1cc(Br)ccc1NCc1ccccn1	?	5%	3.2µM*	16µM*	16µM*
Clc1ccccc1CSc1nnc(-c2ccncc2)o1	47%	5%	-11%	33%	-2%
COc1ccc(C(CNC(=O)c2cc(SC)ccc2Cl)N(C)C)cc1 (configuration not stated)	-9%	1%	2%[11.4 µM]	49%	0%
CCCCC(=O)NC(=S)Nc1c(C)cc(Br)cc1C	10µM*	-1%	?	26%	-22%
CCCC(=O)N(c1ccc2oc(=O)sc2c1)S(=O)(=O)c1cccs1	40µM*	-14%	-13%	38%	-6%
CCCn1cnc2cc(NCc3ccccn3)ccc21	10µM*	-11%	56µM*	1%	50µM*
O=C(NCc1ccccc1Cl)c1cc2c(s1)-c1ccc(Cl)cc1SC2	17%[59 µM]	.	-6%	19%	6%
COc1ccc(N2CCN(CC(=O)c3ccc(O)cc3O)CC2)cc1	71µM*	.	?	-19%[57 µM]	?
SMILES	G9a block	L3MBTL1 inh	JMJD2A Tudor	HP1b chromo inh	BAZ2B inh
Oc1ccc(N2CCN(C(c3ccccn3)c3nnnn3C3CCCC3)CC2)cc1 (configuration not stated)	1.8µM*	-5%	25µM*	?	-11%
CCOC(=O)c1c(C)[nH]c(C)c1C(=O)CSc1nnc(-c2ccncc2)n1Cc1ccccc1	56µM*	.	-22%	-1%	?
O=C(CCN1C(=O)/C(=C/C=C/c2ccccc2)SC1=S)Nc1nccs1	5%	-2%	-12%	2%	-4%
Cc1ccc(Nc2ccc(N3CCN(C(=O)c4cccc([N+](=O)[O-])c4)CC3)nn2)cc1	-5%[59 µM]	.	-29%	8%	-34%
CCCOc1ccc(N2C(=O)CC(N(CCc3ccccc3)C(=O)c3ccccc3)C2=O)cc1 (configuration not stated)	.	20%	-8%	25%	-6%
Cc1cc(C)n(-c2nc(N(c3ccccc3)c3ccccc3)nc(-n3nc(C)cc3C)n2)n1	20%[59 µM]	4µM*	?	-4%	-10%
Cc1c(C(=O)OC(C)C(C)C[N+](C)(C)C)oc2ccccc12 (configuration not stated)	13µM*	.	56µM*	14%	-20%
COc1ccc(S(=O)(=O)N(C(=O)c2ccncc2)c2ccc3oc4c(c3c2)CCCC4)cc1	-17%[59 µM]	-8%	-28%	0%	-38%
CCOc1ccc(/C=C/c2nc(C#N)c(Nc3ccc(OCC)cc3)o2)cc1	-1%[59 µM]	.	-17%	21%	-23%
Cc1nn(CCC(=O)NCc2ccc(N(C)C)cc2)c(=O)c2nn(-c3ccccc3)c(C)c12	45µM*	.	-25%	43%	-13%
O=C(c1ccc([N+](=O)[O-])cc1)N1CCSC1c1ccccc1 (configuration not stated)	-2%[59 µM]	-3%	-17%	-2%	-6%
O=C(O)c1cc2c(cc1NC(=O)c1c(F)cccc1F)OCCCO2	?	.	-13%	10%	-13%
CCC1CCCCN1C(=O)COC(=O)c1cc(Br)ccc1Cl (configuration not stated)	-5%	.	10%	51%	10%
O=C(NC(=S)Nc1ccccc1)c1cccs1	-12%[59 µM]	.	-20%	-6%	-35%
NC(=O)CCC1NC(=O)C(Cc2ccccc2)NC(=O)C(Cc2ccc(O)cc2)NC(=O)CCSSCC(C(=O)N2CCCC2C(=O)NC(CCCN=C(N)N)C(=O)NCC(N)=O)NC(=O)C(CC(N)=O)NC1=O (configuration not stated)	-3%[12.7 µM]	.	.	.	.
COc1ccc(C2CC(c3ccccc3)=NN2C(=O)COC(=O)c2cccc(N)c2)cc1 (configuration not stated)	.	-13%	?	-4%	.
Cc1nn(CCCC(=O)O)c(C)c1[N+](=O)[O-]	2%	0%	-8%	36%	-17%
Cc1ccccc1-c1noc(-c2ccc(N3CCC(C)CC3)c([N+](=O)[O-])c2)n1	-23%[59 µM]	.	-18%	32%	-14%
O=C(CSc1ccc([N+](=O)[O-])cn1)Nc1ccccc1N1CCOCC1	40µM*	.	-27%	16%	-25%
O=C(C[n+]1cn(C(F)F)c2ccccc21)c1ccc(Br)cc1	-7%[59 µM]	-14%	-22%	40%	50µM*
Cc1nc(=S)c2ccccc2[nH]1	?	.	-13%	64%	3%
